Screening data deposited in PubChem BioAssay by National Center for Advancing Translational Sciences (NCATS).
Compounds with a hit are over-represented: about 0.91% of the library has one in this group of screens.
TR SRC2 fluor cs: counter-screen for TRb-SRC2 inhibitors: fluorescence interference | TRb/SRC2 Texas Red total fluorescence interference | Potency, µM (top dose mostly 106 µM) | hit rate 0.29% among 280,000 | AID 1479; active = well fitted curve in either direction with a large enough effect; inconclusive = small, poorly fitted or top-dose-only effect
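Human TRb ligand-binding domain at 0.6 uM with 20 nM Texas Red SRC2 peptide in Tris buffer containing 1 uM T3 and 5% DMSO, incubated with compound 5 h at ambient temperature. Total fluorescence (555/632 nm) calculated as parallel + 2 × perpendicular.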
RECQ1 helicase: inhibitors of human RECQ1 DNA helicase | P46063 | RECQ1 DNA unwinding, red fluorescence kinetic read | Potency, µM (highest dose often 57.3 µM), most hits filed as inhibitors | hit rate 0.54% among 240,000 | AID 2549; also: nearly all actives have a fitted effect of over 30% in size
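50 nM RECQ1T1 preincubated 15 min with compound in Tris pH 8.0 buffer with MgCl2, DTT, Tween-20 and 2.5 ug/ml poly(dI-dC); started with 200 nM TAMRA/BHQ-2 forked duplex and 2 mM ATP. Unwinding read as fluorescence (525/598 nm), two reads 2 h apart.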
WRN helicase inh: WRN helicase (human) inhibition | Q14191 | WRN helicase unwinding, fluorescent forked duplex, kinetic | Potency, µM (doses to about 114 µM), actives largely listed as inhibitors | hit rate 0.46% among 360,000 | AID 651768; also: nearly all actives have a fitted effect of over 55% in size
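Primary qHTS, 1536-well format. 20 nM WRN + compound, 15 min RT; start with 100 nM forked fluorophore/quencher duplex, 2 mM ATP (final); kinetic read ex 525/em 598 nm.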
TRb-SRC2 inh: TRbeta-SRC2 interaction inhibition; P10828; hit rate 0.065% among 280,000; AID 1469; TRbeta-SRC2 peptide binding, fluorescence polarization; receptor liganded with 1 µM T3; Potency, µM (doses to about 106 µM), usual class: inhibitors; also: nearly all actives have a fitted effect of over 50% in size
Target sequence (P10828 whole entry, looked up): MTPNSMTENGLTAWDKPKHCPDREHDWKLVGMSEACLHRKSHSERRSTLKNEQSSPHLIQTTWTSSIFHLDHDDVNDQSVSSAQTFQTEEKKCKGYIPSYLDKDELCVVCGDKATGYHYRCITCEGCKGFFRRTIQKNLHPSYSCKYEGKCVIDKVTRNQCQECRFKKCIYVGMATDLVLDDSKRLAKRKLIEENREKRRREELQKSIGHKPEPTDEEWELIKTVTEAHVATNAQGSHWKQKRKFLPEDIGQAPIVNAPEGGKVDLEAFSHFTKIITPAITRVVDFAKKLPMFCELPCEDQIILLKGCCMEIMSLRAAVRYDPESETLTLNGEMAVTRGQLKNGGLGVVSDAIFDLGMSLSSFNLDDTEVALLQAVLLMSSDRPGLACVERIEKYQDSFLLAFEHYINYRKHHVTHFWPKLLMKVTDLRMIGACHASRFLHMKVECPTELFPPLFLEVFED
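Fluorescence polarization of 20 nM Texas Red SRC2 peptide (20-aa NR interaction domain) bound to 0.6 uM human TRb ligand-binding domain, with 1 uM T3, after 5 hr at ambient temperature; inhibition seen as decreased polarization.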
BLM helicase inh: Bloom syndrome helicase (human) inhibition; recombinant BLM DNA unwinding, fluorescence dequenching; P54132; AID 2528; hit rate 0.2% among 350,000; Potency, µM (highest dose often 56.1 µM), usual class: inhibitors; also: nearly all actives have a fitted effect of over 35% in size
APEX1 inh: blocks human APE1 abasic DNA cleavage; hit rate 0.35% among 350,000; Potency, µM (top dose mostly 65.8 µM), most hits filed as inhibitors; recombinant APE1, TAMRA/BHQ-2 abasic DNA cleavage fluorescence; also: nearly all actives have a fitted effect of over 55% in size
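Compound pre-exposure to 0.75 nM APE1, 15 min at ambient temperature. Reaction initiated with 50 nM TAMRA/BHQ-2 THF substrate, read immediately in kinetic mode, 525 nm excitation, 598 nm emission.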
Hits are given with their value; 0 = inactive; ? = inconclusive; - = no result shown; ! = a repeat was not active; [ ] = dose if it differs, or a comment. Unless noted, calls follow the shape of the dose curve; as a rule, active = well fitted curve in the direction sought with a large enough effect; inconclusive = small, poorly fitted or top-dose-only effect, or another doubt; inactive = no such curve, though single readings can be large; an effect the other way counts as inactive or inconclusive.

SMILES	TR SRC2 fluor cs	RECQ1 helicase	WRN helicase inh	TRb-SRC2 inh	BLM helicase inh	APEX1 inh
COc1ccc(CCC2CCNCC2)cc1	-	-	0	-	0	0
Cc1c(N2C(=O)CS/C2=N\N=C\c2ccc(Cl)cc2)c(=O)n(-c2ccccc2)n1C	0	0	0	0	0	0
Cc1ccc2nc(Cl)c3cc(C(=O)NCCCN4CCCC4)sc3c2c1	0	0	0	0	0	0
CSC1=NSC2=NC(=O)/C(=C/c3coc4ccccc4c3=O)C(=N)N12	?	0	35µM	?	0	0
CCCCC(=O)Nc1ccc(C(=O)NNC(=O)CCc2ccccc2)cc1	0	0	0	0	0	0
CC(=O)Nc1ccc(Nc2c3c4c(cccc4n(C)c2=O)C(=O)c2ccccc2-3)cc1	0	0	0	0	0	?
CC(C)(C)n1ncc2c(=O)n(Cc3c(F)ccc(Cl)c3Cl)cnc21	-	-	-	-	-	0
CC(C)Cn1c(N)c(C(=O)COC(=O)c2cc(-c3ccco3)nc3ccccc23)c(=O)n(C)c1=O	?	20µM	?	0	?	11µM
COc1cc(C)c2c(c1C=O)Oc1c(c(C)c(O)c3c1C(O)OC3=O)OC2=O (stereo unspecified)	?	14µM	50µM	?	0	13µM
Oc1ccc(-c2csc(-c3cccnc3)n2)cc1O	0	0	?	0	0	16µM
Cc1ccc(-n2nc3cc(C)c(N)cc3n2)cc1	0	0	0	0	0	0
CC1C=CC=CC=CC=CC=CC=CC=CC(OC2OC(C)C(O)C(N)C2O)CC2OC(O)(CC(O)CC(O)C(O)CCC(O)CC(O)CC(=O)OC(C)C(C)C1O)CC(O)C2C(=O)O (stereo unspecified)	-	-	18µM	-	-	-
COc1cccc(-c2no[n+]([O-])c2C#N)c1	-	-	-	-	-	0
CC(=O)C1=C(c2ccccc2)NC(=S)NC1c1ccc(O)c(O)c1 (stereo unspecified)	0	?	0[11.6 µM]	0	0	13µM
O=C(/N=C1\NC(=O)C(F)(C(F)(F)F)S1)NC1CCCCC1 (stereo unspecified)	0	0	50µM	0	0	0
Cc1onc(-c2ccccc2Cl)c1C(=O)NCCn1c(C)cc2ccccc21	-	-	79.4µM	-	0	0
N#CC1=C(N)N(c2ccc(F)cc2)C2=C(C1c1ccc(O)cc1)S(=O)(=O)CC2 (stereo unspecified)	45µM[fluorescent]	?	0	?	0	?
Cc1ccc(CN2CCSc3ccc(C(=O)Nc4ccc(Cl)cc4)cc32)cc1	0	-	-	0	0	-
CCOc1cc(CNc2ccc(N(C)C)cc2)cc(Br)c1OCC(=O)NC(C)(C)C	45µM[fluorescent]	0	0	40µM	0	0
CNC(=O)c1nnsc1S(=O)c1ccc(Cl)cc1 (stereo unspecified)	0	0	28µM	0	0	0
COC(=O)c1cc2c(C)c(C)c3ccccn3c-2c1C(=O)OC	0	0	0	0	0	0
N#C/C(=C\c1ccc(-c2cccc(Cl)c2)o1)C(=O)Nc1cccc(C(F)(F)F)c1	0.089µM[quencher]	-	-	?	0	-
Cn1c(=O)c2c(SCC(=O)N3CCN(c4ccccc4)CC3)nc(C3CC3)nc2n(C)c1=O	0	18µM	0	0	0	0
CCCCCCc1cc2cc(-c3nnc(-c4ccc(C)cc4)o3)c(=O)oc2cc1O	2512µM[quencher]	-	-	0	?	-
CCc1ccc(S(=O)(=O)/N=C2\C=C(Nc3ccc(O)cc3)C(=O)c3ccccc32)cc1	-	-	0[11.6 µM]	-	0	0
SMILES	TR SRC2 fluor cs	RECQ1 helicase	WRN helicase inh	TRb-SRC2 inh	BLM helicase inh	APEX1 inh
COc1ccc2c(c1)-c1nc(N)sc1CC2	0	0	0	0	0	0
Cc1ccc(NC(=O)CN2C(=O)N/C(=C/c3cc(C)n(-c4ccc(C(=O)O)cc4)c3C)C2=O)cc1	0	39.8µM	0[11.6 µM]	0	0	?
COc1ccc(NC(C)=O)cc1NC(=O)C1CCN(C(=O)Nc2ccccc2)CC1	-	-	0	-	-	0
O=C(OCC1CCC2OC2C1)C1CCC2OC2C1 (stereo unspecified)	0	-	-	0	-	-
N#Cc1ccccc1S(=O)(=O)N1CCN(C(=O)c2cc3c(s2)CCC3)CC1	-	-	0[11.6 µM]	-	-	5.3µM
C[C@@H]1O[C@@H](Oc2c(-c3cc(O)c(O)c(O)c3)oc3cc(O)cc(O)c3c2=O)[C@H](O)[C@H](O)[C@H]1O	0	28µM!	0	0	0	?
CC(C)(C)OC(=O)N1CCC(c2c(C(=O)N3CCN(c4ccccn4)CC3)cnn2-c2ccc(F)cc2)CC1	0	-	-	0	0	-
Cc1cccc(-n2nc3c(c2NC(=O)c2ccco2)CSC3)c1C	0	0	44.7µM	0	0	0
CC[C@]12c3[nH]c4cc(CCC(=O)N(C)C)ccc4c3CCN1C(=O)[C@@H](CC(=O)NCCCN(C)C)C[C@@H]2C(=O)N1CCN(C(=O)C2CC2)CC1	-	-	0	-	-	0
O=c1cc(-c2c(O)c3ccccc3n(Cc3ccccc3)c2=O)[nH][nH]1	0	?	?	0	0	0
CN(C)C(=O)c1ccc(-c2nc(Nc3ccncc3)c3ccccc3n2)cc1	0	0	-	0	0	0
CCN(Cc1cccc(S(=O)(=O)O)c1)c1ccc(C(=C2C=CC(=[N+](CC)Cc3cccc(S(=O)(=O)[O-])c3)C=C2)c2ccccc2)cc1	89µM[quencher]	-	-	?	-	-
CCOc1ccccc1-c1c2cc(O)c(=O)cc-2oc2cc(O)c(O)cc12	0	0	89µM	0	10µM	0
COc1ccc(N(C)S(=O)(=O)c2ccc3c(c2)CCC(=O)N3)cc1	0	0	0	0	0	14µM
COc1cccc(Cn2c(=O)n(CC3CCC(C(=O)NC(C)C)CC3)c(=O)c3sccc32)c1 (stereo unspecified)	0	-	-	0	0	-
COc1ccc(-n2c(O)c(/C=N/NS(=O)(=O)c3cccc([N+](=O)[O-])c3)c3ccccc3c2=O)cc1OC	0	0	14.1µM	0	0	0
CCCSCCCNC(=O)c1ccccc1NC(=O)C1=CSCCO1	-	-	0	-	0	0
COC(=O)c1ccc(CSc2ccccc2NC(=S)Nc2cccc(C(F)(F)F)c2)o1	-	-	0	-	-	-
CC(=O)C1=C(c2ccccc2)NC(=O)NC1c1ccc(O)c(O)c1 (stereo unspecified)	0	0	0	0	0	40µM
Oc1ccc(/C=N/n2c(-c3ccco3)csc2=Nc2cccnc2)c(O)c1	0	0	0	0	0	0
COc1ccc(S(=O)(=O)Oc2ccc3ccccc3c2)cc1	0	0	0	0	0	0
CCC/C(=N\OCC)C1=C(O)CC(O)(CC(C)S(=O)(=O)CC)CC1=O (stereo unspecified)	0	-	-	0	-	-
CCc1cc2c(=O)c(-c3nc4ccccc4n3C)coc2c(CN2CCC(C)CC2)c1O	-	-	0	-	0	0
Cc1[nH]c2ccccc2c1C(=O)COC(=O)C1CC(=O)N(Cc2ccco2)C1 (stereo unspecified)	0	0	0	0	0	0
O=c1oc2c(-c3ccc([N+](=O)[O-])cc3)cc(O)cc2s1	0	0	56µM	0	0	0
CS/C(=N\O)C(=O)N(C)C	0	-	-	0	-	-
CCc1ccc(-n2nc(CO)c(C(=O)NCc3cccs3)n2)cc1	0	-	-	0	0	-
O=C(NC1CCCCCC1)c1ccc([N+](=O)[O-])s1	-	-	0	-	-	0
O=c1c(O)c(-c2ccc(O)c(O)c2)oc2c(OC[C@@H]3O[C@@H](O)[C@@H](O)[C@H](O)[C@H]3O)c(O)cc(O)c12	0	0	-	0	0	2.51µM
CC(C)Oc1cccc(C(=O)C2CCCN(C(=O)CCc3cnn(C)c3)C2)c1 (stereo unspecified)	-	-	?	-	0	0
